# In ChEMBL document CHEMBL1961873, “Compounds: GSK PKIS; Assays: Nanosyn kinase panel” (2012):
# Molecular target: Tyrosine-protein kinase ABL1 (Homo sapiens) (UniProt P00519)
# Details: at 0.1 µM
# Chain of Tyrosine-protein kinase ABL1 (Homo sapiens) (P00519 whole entry): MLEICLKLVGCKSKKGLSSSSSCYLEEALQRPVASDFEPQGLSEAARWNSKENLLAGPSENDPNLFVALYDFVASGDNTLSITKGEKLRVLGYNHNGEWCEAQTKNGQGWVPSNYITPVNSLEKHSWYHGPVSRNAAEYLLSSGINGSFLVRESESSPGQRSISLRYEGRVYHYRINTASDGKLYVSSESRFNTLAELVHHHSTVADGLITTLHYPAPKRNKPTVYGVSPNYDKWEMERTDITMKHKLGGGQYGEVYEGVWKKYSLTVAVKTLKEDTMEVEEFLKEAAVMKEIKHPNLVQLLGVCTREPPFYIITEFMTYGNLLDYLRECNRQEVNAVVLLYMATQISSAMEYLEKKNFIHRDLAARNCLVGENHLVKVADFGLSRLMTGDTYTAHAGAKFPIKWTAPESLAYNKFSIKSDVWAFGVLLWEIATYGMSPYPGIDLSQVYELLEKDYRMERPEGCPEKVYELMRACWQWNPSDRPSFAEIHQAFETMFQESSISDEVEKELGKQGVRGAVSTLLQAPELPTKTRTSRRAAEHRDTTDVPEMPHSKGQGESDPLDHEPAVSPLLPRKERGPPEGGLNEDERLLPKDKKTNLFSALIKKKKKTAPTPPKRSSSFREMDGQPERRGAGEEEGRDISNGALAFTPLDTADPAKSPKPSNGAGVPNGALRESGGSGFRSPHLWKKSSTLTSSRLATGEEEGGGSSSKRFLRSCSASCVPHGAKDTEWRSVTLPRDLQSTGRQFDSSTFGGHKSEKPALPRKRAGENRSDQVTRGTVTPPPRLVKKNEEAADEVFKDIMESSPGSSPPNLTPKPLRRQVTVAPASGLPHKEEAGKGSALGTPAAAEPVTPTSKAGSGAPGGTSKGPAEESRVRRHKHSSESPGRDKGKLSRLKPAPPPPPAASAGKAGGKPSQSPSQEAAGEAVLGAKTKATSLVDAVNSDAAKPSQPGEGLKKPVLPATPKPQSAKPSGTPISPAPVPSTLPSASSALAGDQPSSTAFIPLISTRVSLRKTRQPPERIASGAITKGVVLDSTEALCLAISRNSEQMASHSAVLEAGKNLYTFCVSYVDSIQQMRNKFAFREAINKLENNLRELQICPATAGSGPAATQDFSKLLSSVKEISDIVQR
row,Compound,inhibition [%]
1,Nc1ccc(C#Cc2cncnc2Nc2ccc(OCc3cccc(F)c3)c(Cl)c2)cc1,3.72
2,O=S(=O)(CCOCc1ccc(-c2ccc3ncnc(Nc4ccc(OCc5cccc(F)c5)c(Cl)c4)c3c2)o1)c1ccccc1,2.88
3,Nc1nccc(C#Cc2cncnc2Nc2ccc(OCc3cccc(F)c3)c(Cl)c2)n1,4.16
4,ON=C1CCc2cc(-c3nc(C4CCNCC4)[nH]c3-c3ccncc3)ccc21,1.37
5,Cc1cc(O)cc(C)c1/C=C/c1cncc(C(=O)N(C)C)c1,6.26
6,CCn1c(-c2nonc2N)nc2c(C#CC(C)(C)O)nc(OCCNC)cc21,4.99
7,Cc1cc(-c2ccccn2)cc(C)c1/C=C/c1cncc(-c2nn[nH]n2)c1,7.78
8,NS(=O)(=O)c1ccc(-c2cc3ccncc3cc2OCc2ccccc2)cc1,3.52
9,CS(=O)(=O)Nc1cccc(-c2ccc3c(NC(=O)C4CC4)n[nH]c3c2)c1,1.81
10,O=C(Nc1ccc(Oc2ccc3[nH]c(NC(=O)c4ccco4)nc3c2)cc1)Nc1cc(C(F)(F)F)ccc1F,27.9
11,COc1ccc2ncnc(Nc3ccc(OCc4ccccc4)cc3)c2c1,1.65
12,COC(=O)c1cncc(/C=C/c2c(C)cc(O)cc2C)c1,11
13,Cc1ccc(C(=O)NC2CC2)cc1-c1ccc2[nH]ncc2c1,-0.56
14,COc1cc2ncnc(Nc3ccc4c(cnn4Cc4ccccc4)c3)c2cc1OC,3.47
15,Cc1ccc2c(c1)/C(=N/Nc1ccc(S(N)(=O)=O)cc1)C(=O)N2,0.83
16,CN(C)CCCn1c(-c2nonc2N)nc2cnccc21,2.69
17,CCCN1CCCC(c2ccc(Nc3nc(Nc4cc(F)ccc4C(N)=O)c4cc[nH]c4n3)c(OC)c2)C1 (configuration not stated),3.75
